From PubChem BioAssay (NCI)
The panel holds about 79,000 compounds, 15% with a hit somewhere; the sample as a whole holds those more often. Rule as the data show it: active = growth inhibition above about 70%; inactive = the rest.

Columns and labels:
[1] = NCI Yeast Anticancer Drug Screen. Data for the rad50 strain (AID 155);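 also: 0% = growth of vehicle-only cultures of the same strain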; conditions: S. cerevisiae rad50 strain growth inhibition; at 50.0 µM; hits give high values
In short: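 A DNA repair-deficient yeast mutant serves as the test organism; compound-induced growth inhibition is calculated against vehicle-treated cells.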

[2] = NCI Yeast Anticancer Drug Screen. Data for the mec2-1 strain (AID 157); conditions: S. cerevisiae mec2-1 strain, at 50.0 µM, hits give high values
In short: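 Yeast mec2-1 mutant treated with compound. Readout: growth inhibition vs vehicle controls.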

[3] = NCI Yeast Anticancer Drug Screen. Data for the sgs1 mgt1 strain (AID 161);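 also: 0% = growth of cultures given vehicle only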; conditions: S. cerevisiae sgs1 mgt1 strain, at 50.0 µM, hits give high values
In short: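 Mutant yeast exposed to compound; growth scored against vehicle-only wells.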

[4] = NCI Yeast Anticancer Drug Screen. Data for the cln2 rad14 strain (AID 165);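 also: 0% = growth equal to vehicle treated cultures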; conditions: S. cerevisiae cln2 rad14 strain, at 50.0 µM, hits give high values
In short: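 cln2 rad14 yeast strain; compound exposure; growth inhibition read vs vehicle controls.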

[5] = NCI Yeast Anticancer Drug Screen. Data for the bub3 strain (AID 167); conditions: S. cerevisiae bub3 mutant strain, at 50.0 µM, hits give high values
In short: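 Inhibition values come from growth of compound-treated mutant yeast normalised to vehicle-treated controls.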

[6] = NCI Yeast Anticancer Drug Screen. Data for the mlh1 rad18 strain (AID 175); conditions: S. cerevisiae mlh1 rad18 strain growth inhibition; at 50.0 µM; hits give high values
In short: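 Yeast w/ defined DNA-repair lesions; compound exposure; growth vs vehicle controls → % inhibition.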

Measured: growth inhibition

CCCCCCCCCCCCCCCCCCNC(=O)N(C)Cc1ccccc1
inactive: [1] 17.5% | [2] 1.65% | [3] -0.65% | [4] -4.75% | [5] -1% | [6] -8.05%

C[C@H](OCc1ccccc1)C(=O)N1CCS(=O)(=O)N2CCC[C@@H]2C1=O
inactive: [1] 5.05% | [2] -19.1% | [3] -18.2% | [4] 19.4% | [5] -5.9% | [6] -17.9%

Cc1ccc(NC(=O)N2CC2C)cc1NC(=O)N1CC1C (stereo not drawn)
inactive: [1] 2.4% | [2] 5.55% | [3] -7.05% | [4] 17.3% | [5] 6.9% | [6] -9.45%

O=C(OCCN=c1c2ccccc2ccc2ccccc12)c1cc([N+](=O)[O-])cc([N+](=O)[O-])c1
inactive: [1] 13.1% | [2] 4.75% | [3] 34.3% | [4] 21% | [5] 13.6% | [6] 39.8%

N#CC(C#N)=CN1CCNC1=S
inactive: [1] 14.3% | [2] -1.2% | [3] 20.4% | [4] 16.6% | [5] 17.6% | [6] 17.6%

CC(C)(C(=O)c1cccnc1)c1cccnc1
inactive: [1] 4.25% | [2] -9.25% | [3] 17.1% | [4] 2.3% | [5] 17.1% | [6] 12.7%

CN1C(=O)C(O)(c2c3c(c(C4(O)C(=O)N(C)c5ccccc54)c4c2OCO4)OCO3)c2ccccc21 (stereo not drawn)
inactive: [1] 0.45% | [2] -0.6% | [3] -28.2% | [4] -7.35% | [5] -5.2% | [6] 8.95%

COc1ccc(Cl)cc1NC(=O)O/N=C(\Cl)C(C)C
inactive: [1] -3.65% | [2] 7.55% | [3] 10.9% | [4] 16.2% | [5] 24.9% | [6] -74.3%

CC(=O)Nc1ccc(CCNC(=O)c2ccc3ccccc3c2O)cc1
inactive: [1] -21.8% | [2] -33.1% | [3] -15.2% | [4] -6.35% | [5] -11.8% | [6] -13.4%

CCN(CC)C(=O)c1cc2c(cc1[N+](=O)[O-])OCO2
inactive: [1] -0.6% | [2] -15.4% | [3] 3.65% | [4] -45.8% | [5] 1.25% | [6] -18.4%

OC12c3ccccc3C1CCCCCCCCCC21OCCO1 (stereo not drawn)
inactive: [1] -21.5% | [2] -2.45% | [3] -40.6% | [4] 5.05% | [5] -19.1% | [6] -27.8%

CCc1nc(-c2ccccc2)nc2c1nc(-c1cccc(C)c1)n2Nc1ccccc1
inactive: [1] 1.45% | [2] 3.1% | [3] -6.15% | [4] -3% | [5] -1.6% | [6] 24.1%

N=C(N)SCCC(=O)CCSC(=N)N
inactive: [1] 27.9% | [2] 18.6% | [3] 33.6% | [4] 32.2% | [5] 15.6% | [6] -2.75%

CCCCNCC1COc2cccc(OCC)c2O1 (stereo not drawn)
inactive: [1] 17.1% | [2] -0.1% | [3] -2% | [4] 9.7% | [5] -6.75% | [6] 4%

COC(=O)C(CCCCNC(=O)OCc1ccccc1)NC(=O)c1ccc(N(C)C=O)cc1 (stereo not drawn)
inactive: [1] 14.6% | [2] 19.7% | [3] -1.7% | [4] 26.6% | [5] 3.45% | [6] 14.8%

COc1ccccc1NC(=O)C1=C(C)NC(C)=C(C(=O)Nc2ccccc2OC)C1c1cccc2ccccc12
inactive: [1] 28.4% | [2] -2.35% | [3] -18.2% | [4] 29.4% | [5] 6.65% | [6] 0.5%

CCOC(=O)Nc1nc2ccccc2n1CN1CCOCC1
inactive: [1] -32.1% | [2] -11.9% | [3] -18.9% | [4] -14.9% | [5] -5.35% | [6] -7.8%

COc1cc(/C=N\N=C(/C)c2ccc(C)cc2C)cc(OC)c1OC
inactive: [1] 21.4% | [2] 23.1% | [3] 24.8% | [4] 22.9% | [5] 24.9% | [6] 24.6%

CC(C)c1cccc(C(C)C)c1NC1=CC(=O)C(=O)c2ccccc21
inactive: [1] -7.25% | [2] 14.4% | [3] -16.8% | [4] -0.2% | [5] 4.85% | [6] -7.85%

CC(C)SSC(=O)N1CCCC1C(=O)O (stereo not drawn)
inactive: [1] -1.6% | [2] 3.05% | [3] -5.45% | [4] -30.9% | [5] -1% | [6] -1.7%

Nc1ccc2ccccc2c1[N+](=O)[O-]
inactive: [1] 25.9% | [2] 10.1% | [3] 37.6% | [4] 17.5% | [5] 14.9% | [6] 39.3%

CCOc1c(F)ccc(F)c1-c1c(F)ccc(F)c1OCC
inactive: [1] -7.5% | [2] -0.3% | [3] 5.65% | [4] 2.4% | [5] 3.3% | [6] -5.2%

COc1ccc([N+](=O)[O-])cc1NC(=O)Nc1ccc(F)c([N+](=O)[O-])c1
inactive: [1] 8.6% | [2] 3.4% | [3] -6.3% | [4] 0.2% | [5] -3.8% | [6] 6.3%

Nc1nc(=O)[nH]nc1SCc1ccccc1
inactive: [1] 39.2% | [2] 0.1% | [3] 1.05% | [4] 2.45% | [5] 10% | [6] 10.5%

CC1=NOC(C)(O)/C1=N/O (stereo not drawn)
inactive: [1] 6.8% | [2] 1.05% | [3] 17.9% | [4] -2.75% | [5] 9.75% | [6] -21.3%

CC1(C(=O)O)CCCCCCC1O (stereo not drawn)
inactive: [1] 10.2% | [2] 9.55% | [3] -2.55% | [4] 8.1% | [5] -6.1% | [6] -7.9%

CCNCc1cc(Nc2nc(NC3CCC(N(C)C)CC3)c3ccccc3n2)ccc1OC (stereo not drawn)
inactive: [1] 2.4% | [2] 7% | [3] -5.8% | [4] 28.3% | [5] 3.45% | [6] 9%

N#CCCOC1C(OCCC#N)C(OCCC#N)C(OCCC#N)C(OCCC#N)C1OCCC#N (stereo not drawn)
inactive: [1] -14.2% | [2] -23.1% | [3] 8% | [4] 17.7% | [5] 28.2% | [6] 16.1%

O=C(O)/C=N\Nc1nc2ccccc2[nH]1
inactive: [1] -1.85% | [2] -5.95% | [3] 1.9% | [4] -11.1% | [5] -8.05% | [6] 6.8%

CCOC(=O)CN1C(=O)CSC1=S
inactive: [1] 42% | [2] -3.85% | [3] 24.3% | [4] 22.4% | [5] 61.4% | [6] 31.1%

CCOC(=O)N(CCCl)C(=O)C(C)C
inactive: [1] -21.6% | [2] -39.1% | [3] -10.6% | [4] 24.8% | [5] -25.2% | [6] -11.1%

CCOc1ccc(/C=C\C(=O)O)cc1
inactive: [1] -1.9% | [2] -19.6% | [3] 8.5% | [4] -5.75% | [5] 1.25% | [6] 1.55%

COc1ccc(/C=C/C(=O)C(C)(C)CN2CCCCC2)cc1
inactive: [1] 39.9% | [2] 24.9% | [3] 20.5% | [4] 37.8% | [5] 36.5% | [6] 39.2%

O=[N+]([O-])c1cccc2c1ccc1nonc12
inactive: [1] 17.2% | [2] -5.15% | [3] 2.55% | [4] -52.1% | [5] -15.8% | [6] 20.5%

S=C(N/N=C1\CSCc2ccccc21)Nc1cc(Cl)ccc1Cl
inactive: [1] 11.9% | [2] -4.45% | [3] 6.05% | [4] 10.2% | [5] 23.9% | [6] 0.5%

C1=C(C2=CCCCC2)CCCC1
inactive: [1] -1.35% | [2] 6% | [3] -4.35% | [4] -42.9% | [5] 4.8% | [6] 4.15%

Nc1nc(N)c2cc(S(=O)(=O)c3ccccc3)ccc2n1
inactive: [1] 26.1% | [2] 8.7% | [3] -8.9% | [4] -4.55% | [5] -26.1% | [6] -40.5%

COC(=O)c1c(-c2ccc3c(c2)OCO3)cn(C)c1C
inactive: [1] 5.7% | [2] 1.85% | [3] 24.6% | [4] -5.25% | [5] 7.55% | [6] 11.6%
